The full data set covers some 8,800 targets. This sample favours those with a hit. About 0.5% of all pairs of compound and target were hits.
What was measured:
Assay in all cases: log2 fold change, soluble protein after heating vs DMSO (PISA); higher = thermal stabilisation; K562 lysate, 10 uM; active = over 0.2 and 3.5 SD of the protein, either way, in both replicates (recomputed)
alvocidib = compound: CN1CC[C@H](c2c(O)cc(O)c3c(=O)cc(-c4ccccc4Cl)oc23)[C@H](O)C1 [alvocidib]
How it was run: (§1)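 K562 pellets were dounce-homogenised in PBS pH 7.4 with 1 mM MgCl2, and the crude extract at 1 mg/mL protein was treated with 10 μM compound for 30 min. Aliquots were heated for 3 min across 48°C-58°C, pooled, and brought to 0.5% NP-40 at 4°C; soluble protein was the supernatant after 21,000xg for 90 min. Soluble protein was quantified by TMTpro 16plex LC-MS/MS with channel sums equalised, and reported as log2 fold change in thermal stability against DMSO controls, with values from duplicates.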

Tubastatin A = compound: CN1CCc2c(c3ccccc3n2Cc2ccc(C(=O)NO)cc2)C1 [Tubastatin A]
How it was run: as §1

[1] = compound: CNC(=O)C1=CC=CC=C1NC2=NC(=NC=C2Cl)NC3=C(C=C(C=C3)N4CCOCC4)OC
How it was run: as §1

defactinib = compound: CNC(=O)c1ccc(Nc2ncc(C(F)(F)F)c(NCc3nccnc3N(C)S(C)(=O)=O)n2)cc1 [defactinib]
How it was run: as §1

[2] = compound: CNc1nc(-c2ccc3c(N)n[nH]c3c2)cc(N2C[C@@H](C(=O)NC3CCCCC3)CC[C@H]2C)n1
How it was run: as §1

encorafenib = compound: COC(=O)N[C@@H](C)CNc1nccc(-c2cn(C(C)C)nc2-c2cc(Cl)cc(NS(C)(=O)=O)c2F)n1 [encorafenib]
How it was run: as §1

[3] = compound: COC(=O)[C@H](CCSC)NC(=O)C1=C(C=C(C=C1)NC[C@H](CS)N)C2=CC=CC=C2
How it was run: as §1

alisertib = compound: COc1cc(Nc2ncc3c(n2)-c2ccc(Cl)cc2C(c2c(F)cccc2OC)=NC3)ccc1C(=O)O [alisertib]
How it was run: as §1

[4] = compound: COc1cc2nc(-c3cc(F)ccc3O)nc(N[C@@H]3CNC[C@H]3C(C)(C)O)c2cc1OC
How it was run: as §1

gefitinib = compound: COc1cc2ncnc(Nc3ccc(F)c(Cl)c3)c2cc1OCCCN1CCOCC1 [gefitinib]
How it was run: as §1

lapatinib = compound: CS(=O)(=O)CCNCc1ccc(-c2ccc3ncnc(Nc4ccc(OCc5cccc(F)c5)c(Cl)c4)c3c2)o1 [lapatinib]
How it was run: as §1

pictilisib = compound: CS(=O)(=O)N1CCN(Cc2cc3nc(-c4cccc5[nH]ncc45)nc(N4CCOCC4)c3s2)CC1 [pictilisib]
How it was run: as §1

crizotinib = compound: C[C@@H](Oc1cc(-c2cnn(C3CCNCC3)c2)cnc1N)c1c(Cl)ccc(F)c1Cl [crizotinib]
How it was run: as §1

[5] = compound: C[C@H](C1=CC=C(C=C1)C(=O)NC2=C3C=CNC3=NC=C2)N
How it was run: as §1

duvelisib = compound: C[C@H](Nc1ncnc2nc[nH]c12)c1cc2cccc(Cl)c2c(=O)n1-c1ccccc1 [duvelisib]
How it was run: as §1

gandotinib = compound: Cc1cc(Nc2cc(CN3CCOCC3)c3nc(C)c(Cc4ccc(Cl)cc4F)n3n2)n[nH]1 [gandotinib]
How it was run: as §1

tozasertib = compound: Cc1cc(Nc2cc(N3CCN(C)CC3)nc(Sc3ccc(NC(=O)C4CC4)cc3)n2)n[nH]1 [tozasertib]
How it was run: as §1

doramapimod = compound: Cc1ccc(-n2nc(C(C)(C)C)cc2NC(=O)Nc2ccc(OCCN3CCOCC3)c3ccccc23)cc1 [doramapimod]
How it was run: as §1

bafetinib = compound: Cc1ccc(NC(=O)c2ccc(CN3CC[C@H](N(C)C)C3)c(C(F)(F)F)c2)cc1Nc1nccc(-c2cncnc2)n1 [bafetinib]
How it was run: as §1

[6] = compound: Cc1cccc(CC(=O)N2CCc3c2ccc(-c2cn(C)c4ncnc(N)c24)c3F)n1
How it was run: as §1

Measured: log2 fold change

HAUS5 (UniProt O94927)
UniProt O94927, sequence (O94927 whole entry, looked up): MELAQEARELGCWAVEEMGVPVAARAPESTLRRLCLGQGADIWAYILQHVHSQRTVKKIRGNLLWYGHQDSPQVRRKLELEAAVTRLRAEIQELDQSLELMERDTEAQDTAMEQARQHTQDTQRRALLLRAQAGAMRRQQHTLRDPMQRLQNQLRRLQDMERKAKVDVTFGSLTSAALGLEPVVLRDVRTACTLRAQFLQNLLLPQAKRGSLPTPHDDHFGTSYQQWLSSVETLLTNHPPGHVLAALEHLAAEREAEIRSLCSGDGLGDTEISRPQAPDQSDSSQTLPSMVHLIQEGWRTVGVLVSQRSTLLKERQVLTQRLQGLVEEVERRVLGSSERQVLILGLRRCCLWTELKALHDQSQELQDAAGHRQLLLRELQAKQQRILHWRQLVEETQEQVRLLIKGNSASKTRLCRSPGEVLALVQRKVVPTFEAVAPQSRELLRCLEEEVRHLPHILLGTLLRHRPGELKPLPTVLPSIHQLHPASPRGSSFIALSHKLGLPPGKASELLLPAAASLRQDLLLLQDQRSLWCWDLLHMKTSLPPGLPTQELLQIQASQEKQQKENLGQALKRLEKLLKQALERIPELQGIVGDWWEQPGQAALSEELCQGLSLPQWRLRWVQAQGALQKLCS
inactive: alvocidib 0.062 | Tubastatin A -0.146 | [1] 0.007 | defactinib 0.026 | [2] 0.015 | encorafenib -0.006 | [3] 0.092 | alisertib -0.01 | [4] 0.006 | gefitinib -0.007 | lapatinib -0.036 | pictilisib -0.017 | crizotinib -0.071 | [5] 0.05 | duvelisib 0.044 | gandotinib -0.098 | tozasertib -0.002 | doramapimod 0.032 | bafetinib -0.042 | [6] -0.029

HSP90AA4P (UniProt Q58FG1)
UniProt Q58FG1, sequence (Q58FG1 whole entry, looked up): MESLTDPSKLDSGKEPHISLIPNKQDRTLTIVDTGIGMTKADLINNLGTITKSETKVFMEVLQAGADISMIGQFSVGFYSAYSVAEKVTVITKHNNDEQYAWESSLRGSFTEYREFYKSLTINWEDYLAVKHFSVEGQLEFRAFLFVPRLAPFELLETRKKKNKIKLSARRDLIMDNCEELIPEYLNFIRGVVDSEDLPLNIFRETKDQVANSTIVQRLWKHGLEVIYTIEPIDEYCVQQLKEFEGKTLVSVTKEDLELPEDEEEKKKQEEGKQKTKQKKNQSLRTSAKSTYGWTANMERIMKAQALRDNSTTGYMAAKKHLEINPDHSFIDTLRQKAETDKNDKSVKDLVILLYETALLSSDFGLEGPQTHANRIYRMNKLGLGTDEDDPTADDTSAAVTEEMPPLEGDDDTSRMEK
inactive: alvocidib -0.228 | Tubastatin A 0.052 | [1] -0.081 | defactinib -0.213 | [2] -0.046 | encorafenib -0.022 | [3] 0.123 | alisertib -0.012 | [4] 0.068 | gefitinib 0.042 | lapatinib -0.035 | pictilisib -0.129 | crizotinib -0.032 | duvelisib 0.011 | gandotinib 0.042 | tozasertib 0.08 | doramapimod -0.034 | bafetinib -0.235 | [6] 0.128
active: [5] -0.464

HNRNPDL (UniProt O14979)
UniProt O14979, sequence (O14979 whole entry, looked up): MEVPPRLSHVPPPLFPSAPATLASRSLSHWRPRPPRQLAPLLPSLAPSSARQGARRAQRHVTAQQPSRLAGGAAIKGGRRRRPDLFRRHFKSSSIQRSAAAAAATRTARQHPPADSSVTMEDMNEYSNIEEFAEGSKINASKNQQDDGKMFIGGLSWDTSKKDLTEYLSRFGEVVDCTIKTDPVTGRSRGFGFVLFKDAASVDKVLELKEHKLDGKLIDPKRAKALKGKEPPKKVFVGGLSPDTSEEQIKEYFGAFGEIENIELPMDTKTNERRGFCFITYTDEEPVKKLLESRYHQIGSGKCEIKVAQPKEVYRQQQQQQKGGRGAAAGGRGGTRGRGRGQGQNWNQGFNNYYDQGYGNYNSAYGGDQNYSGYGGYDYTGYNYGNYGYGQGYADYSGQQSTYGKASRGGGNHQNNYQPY
inactive: alvocidib 0.01 | Tubastatin A -0.017 | [1] 0.018 | defactinib -0.006 | [2] -0.002 | encorafenib -0.028 | [3] -0.017 | alisertib 0.04 | [4] -0.005 | gefitinib -0.029 | lapatinib 0.04 | pictilisib -0.002 | crizotinib -0.005 | [5] 0.016 | duvelisib 0.04 | gandotinib -0.025 | tozasertib -0.056 | doramapimod 0.104 | bafetinib 0.072 | [6] -0.035

HDAC2 (UniProt Q92769)
UniProt Q92769, sequence (Q92769 whole entry, looked up): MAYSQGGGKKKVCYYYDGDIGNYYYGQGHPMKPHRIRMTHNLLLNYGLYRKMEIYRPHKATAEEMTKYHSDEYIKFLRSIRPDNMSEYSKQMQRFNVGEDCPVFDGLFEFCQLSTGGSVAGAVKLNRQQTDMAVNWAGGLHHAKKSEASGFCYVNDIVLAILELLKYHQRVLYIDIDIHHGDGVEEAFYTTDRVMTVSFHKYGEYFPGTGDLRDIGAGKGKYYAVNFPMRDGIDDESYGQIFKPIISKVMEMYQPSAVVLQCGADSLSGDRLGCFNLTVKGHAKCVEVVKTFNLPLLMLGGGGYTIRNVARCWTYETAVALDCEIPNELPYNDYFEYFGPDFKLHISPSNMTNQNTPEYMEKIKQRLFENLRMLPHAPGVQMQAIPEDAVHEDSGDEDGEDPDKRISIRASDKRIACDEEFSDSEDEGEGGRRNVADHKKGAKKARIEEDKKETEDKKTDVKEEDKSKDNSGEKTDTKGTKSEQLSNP
inactive: alvocidib -0.01 | Tubastatin A -0.012 | [1] -0.007 | defactinib 0.006 | [2] 0.003 | encorafenib -0.006 | [3] 0.007 | alisertib 0.002 | [4] 0 | gefitinib 0.013 | lapatinib -0.006 | pictilisib 0.002 | crizotinib 0.057 | [5] -0.047 | duvelisib -0.028 | gandotinib 0.018 | tozasertib 0.014 | doramapimod -0.05 | bafetinib -0.021 | [6] 0.028

INTS7 (UniProt Q9NVH2)
UniProt Q9NVH2, sequence (Q9NVH2 whole entry, looked up): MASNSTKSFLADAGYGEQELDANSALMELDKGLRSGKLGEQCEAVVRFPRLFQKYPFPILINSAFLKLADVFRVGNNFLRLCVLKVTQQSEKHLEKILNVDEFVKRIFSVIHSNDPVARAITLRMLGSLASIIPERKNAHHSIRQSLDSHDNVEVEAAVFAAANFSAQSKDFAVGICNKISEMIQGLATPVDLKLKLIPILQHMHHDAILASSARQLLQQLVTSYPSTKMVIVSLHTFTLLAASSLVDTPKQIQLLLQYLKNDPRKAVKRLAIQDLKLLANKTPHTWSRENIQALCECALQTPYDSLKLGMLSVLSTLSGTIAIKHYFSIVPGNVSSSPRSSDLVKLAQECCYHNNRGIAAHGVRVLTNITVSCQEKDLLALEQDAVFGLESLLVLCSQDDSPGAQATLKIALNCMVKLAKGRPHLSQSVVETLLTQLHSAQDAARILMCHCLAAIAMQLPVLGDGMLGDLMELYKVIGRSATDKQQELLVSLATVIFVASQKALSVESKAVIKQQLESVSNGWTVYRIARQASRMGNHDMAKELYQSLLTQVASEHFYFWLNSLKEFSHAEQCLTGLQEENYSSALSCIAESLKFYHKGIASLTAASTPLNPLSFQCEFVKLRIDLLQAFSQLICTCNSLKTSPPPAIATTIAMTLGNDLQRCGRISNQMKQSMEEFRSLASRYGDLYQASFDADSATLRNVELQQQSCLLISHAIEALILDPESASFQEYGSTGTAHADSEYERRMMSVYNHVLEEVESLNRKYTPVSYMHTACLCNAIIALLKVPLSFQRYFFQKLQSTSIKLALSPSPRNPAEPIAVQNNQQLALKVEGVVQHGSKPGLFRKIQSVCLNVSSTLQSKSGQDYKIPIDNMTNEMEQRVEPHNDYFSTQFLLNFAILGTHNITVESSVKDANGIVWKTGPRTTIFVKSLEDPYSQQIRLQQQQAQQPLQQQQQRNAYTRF
inactive: alvocidib -0.012 | Tubastatin A 0.008 | [1] -0.025 | defactinib -0.125 | [2] -0.017 | encorafenib 0.067 | [3] 0.017 | alisertib -0.022 | [4] -0.018 | gefitinib 0.028 | lapatinib 0.01 | pictilisib -0.032 | crizotinib -0.07 | [5] -0.096 | duvelisib 0.01 | gandotinib -0.077 | tozasertib -0.01 | doramapimod 0.4 | bafetinib 0.141 | [6] 0.012

GPN2 (UniProt Q9H9Y4)
UniProt Q9H9Y4, sequence (Q9H9Y4 whole entry, looked up): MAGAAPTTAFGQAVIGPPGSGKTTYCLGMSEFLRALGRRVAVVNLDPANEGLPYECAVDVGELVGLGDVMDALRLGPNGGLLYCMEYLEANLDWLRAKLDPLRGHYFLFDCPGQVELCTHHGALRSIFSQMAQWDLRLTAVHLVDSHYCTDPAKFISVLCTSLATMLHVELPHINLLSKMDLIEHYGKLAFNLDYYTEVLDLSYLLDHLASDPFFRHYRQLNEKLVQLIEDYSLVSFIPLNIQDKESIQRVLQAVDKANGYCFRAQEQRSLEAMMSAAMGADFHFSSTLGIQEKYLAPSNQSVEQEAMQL
inactive: alvocidib -0.034 | Tubastatin A -0.027 | [1] -0.004 | defactinib 0.112 | [2] -0.007 | encorafenib 0.19 | [3] -0.038 | alisertib 0.008 | [4] -0.038 | gefitinib -0.001 | lapatinib 0.041 | crizotinib 0.007 | [5] -0.035 | duvelisib 0.126 | gandotinib 0.068 | tozasertib 0.015 | doramapimod -0.005 | [6] 0.106

GPR108 (UniProt Q9NPR9)
UniProt Q9NPR9, sequence (Q9NPR9 whole entry, looked up): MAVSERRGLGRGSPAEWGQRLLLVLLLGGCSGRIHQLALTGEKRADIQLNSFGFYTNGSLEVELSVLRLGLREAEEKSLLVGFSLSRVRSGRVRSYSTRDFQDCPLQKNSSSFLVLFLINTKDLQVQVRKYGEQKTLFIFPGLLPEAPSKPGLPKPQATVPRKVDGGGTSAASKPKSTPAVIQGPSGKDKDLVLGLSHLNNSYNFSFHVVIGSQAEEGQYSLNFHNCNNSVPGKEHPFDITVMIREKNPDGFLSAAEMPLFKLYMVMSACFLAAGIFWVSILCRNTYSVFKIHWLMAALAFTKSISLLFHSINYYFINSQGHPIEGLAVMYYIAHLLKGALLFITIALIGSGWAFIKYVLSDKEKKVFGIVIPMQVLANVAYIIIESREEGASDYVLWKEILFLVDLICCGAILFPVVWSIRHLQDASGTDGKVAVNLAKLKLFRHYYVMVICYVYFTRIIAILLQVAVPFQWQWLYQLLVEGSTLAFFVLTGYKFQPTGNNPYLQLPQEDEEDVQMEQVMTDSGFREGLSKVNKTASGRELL
active: gandotinib 0.237
inactive: alvocidib -0.068 | Tubastatin A -0.034 | [1] 0.075 | defactinib 0 | [2] 0.014 | encorafenib 0.11 | [3] -0.066 | alisertib 0.001 | [4] 0.047 | gefitinib 0.002 | lapatinib 0.022 | pictilisib 0.03 | crizotinib -0.01 | [5] -0.121 | duvelisib -0.043 | tozasertib 0.024 | doramapimod 0.04 | bafetinib 0.044 | [6] -0.043

HIST2H2BC (UniProt Q6DN03)
UniProt Q6DN03, sequence (Q6DN03 whole entry, looked up): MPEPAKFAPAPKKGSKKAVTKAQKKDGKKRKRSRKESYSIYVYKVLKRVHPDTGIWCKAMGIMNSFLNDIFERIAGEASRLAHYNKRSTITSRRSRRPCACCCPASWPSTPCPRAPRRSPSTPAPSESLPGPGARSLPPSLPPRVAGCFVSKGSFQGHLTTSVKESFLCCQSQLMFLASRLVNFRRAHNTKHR
inactive: alvocidib 0.024 | Tubastatin A 0.004 | [1] 0.019 | defactinib -0.148 | [2] -0.003 | encorafenib 0.092 | [3] 0.143 | alisertib 0.005 | [4] 0.008 | gefitinib -0.12 | lapatinib -0.024 | pictilisib 0.02 | crizotinib -0.024 | [5] 0.183 | duvelisib -0.083 | gandotinib -0.054 | tozasertib 0.019 | doramapimod 0.007 | bafetinib 0.018 | [6] -0.019

HS1BP3 (UniProt Q53T59)
UniProt Q53T59, sequence (Q53T59 whole entry, looked up): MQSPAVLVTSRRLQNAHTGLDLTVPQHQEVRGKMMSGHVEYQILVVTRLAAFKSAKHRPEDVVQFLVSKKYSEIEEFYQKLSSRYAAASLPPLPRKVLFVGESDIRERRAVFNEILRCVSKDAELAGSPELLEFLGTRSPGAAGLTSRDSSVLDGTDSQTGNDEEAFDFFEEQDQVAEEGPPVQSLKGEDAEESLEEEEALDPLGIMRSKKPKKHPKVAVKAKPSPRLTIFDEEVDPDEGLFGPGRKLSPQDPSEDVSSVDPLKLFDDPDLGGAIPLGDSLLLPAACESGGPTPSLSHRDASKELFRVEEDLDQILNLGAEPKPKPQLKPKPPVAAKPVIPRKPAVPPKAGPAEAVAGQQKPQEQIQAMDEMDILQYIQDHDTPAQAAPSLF
inactive: alvocidib -0.054 | Tubastatin A 0.034 | [1] -0.015 | defactinib -0.016 | [2] -0.052 | encorafenib 0.009 | [3] -0.088 | alisertib -0.021 | [4] 0.021 | gefitinib -0.031 | lapatinib 0.024 | pictilisib -0.019 | crizotinib 0.006 | duvelisib -0.047 | gandotinib 0.068 | tozasertib 0.021 | doramapimod -0.019 | bafetinib -0.048 | [6] 0.074
active: [5] -0.253

HLTF (UniProt Q14527)
inactive: alvocidib -0.027 | Tubastatin A -0.083 | [1] -0.001 | defactinib 0.028 | [2] 0.025 | encorafenib 0.004 | [3] 0.104 | alisertib 0.048 | [4] 0.01 | gefitinib 0.076 | lapatinib 0.045 | pictilisib 0.061 | crizotinib -0.019 | [5] -0.063 | duvelisib -0.05 | gandotinib -0.021 | tozasertib 0.004 | doramapimod -0.007 | bafetinib -0.087 | [6] 0.035

H4C1 (UniProt P62805)
active: Tubastatin A 0.373 | [2] 0.569
inactive: alvocidib -0.101 | [1] -0.023 | defactinib -0.02 | encorafenib 0.038 | [3] 0.051 | alisertib 0.018 | [4] 0.012 | gefitinib -0.008 | lapatinib -0.043 | pictilisib -0.069 | crizotinib 0.032 | [5] 0.003 | duvelisib -0.16 | gandotinib 0 | tozasertib -0.027 | doramapimod 0.006 | bafetinib 0.059 | [6] -0.044

IRF2BP1 (UniProt Q8IU81)
UniProt Q8IU81, sequence (Q8IU81 whole entry, looked up): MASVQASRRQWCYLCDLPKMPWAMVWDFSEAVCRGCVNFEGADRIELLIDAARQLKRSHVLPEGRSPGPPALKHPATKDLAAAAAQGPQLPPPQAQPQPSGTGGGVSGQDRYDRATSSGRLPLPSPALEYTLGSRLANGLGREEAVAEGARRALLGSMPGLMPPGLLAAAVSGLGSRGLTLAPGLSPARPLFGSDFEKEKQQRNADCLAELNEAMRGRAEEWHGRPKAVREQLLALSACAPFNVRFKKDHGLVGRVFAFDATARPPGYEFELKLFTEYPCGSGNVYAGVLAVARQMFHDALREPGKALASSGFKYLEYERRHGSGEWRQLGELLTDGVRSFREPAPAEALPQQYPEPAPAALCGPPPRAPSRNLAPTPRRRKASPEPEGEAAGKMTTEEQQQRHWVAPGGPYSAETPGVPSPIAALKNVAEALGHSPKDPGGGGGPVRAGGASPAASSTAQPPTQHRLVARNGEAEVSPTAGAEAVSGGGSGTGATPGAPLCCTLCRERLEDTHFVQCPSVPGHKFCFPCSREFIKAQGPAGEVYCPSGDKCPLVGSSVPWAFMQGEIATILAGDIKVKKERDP
inactive: alvocidib -0.029 | Tubastatin A -0.047 | [1] 0.095 | defactinib 0.045 | [2] 0.091 | encorafenib 0.025 | [3] 0.117 | alisertib 0.042 | [4] 0.038 | gefitinib -0.003 | lapatinib -0.01 | pictilisib 0.008 | crizotinib -0.052 | [5] -0.004 | duvelisib -0.086 | gandotinib 0.004 | tozasertib 0 | doramapimod 0.105 | bafetinib -0.1 | [6] 0.043

ICAM2 (UniProt P13598)
inactive: alvocidib 0.078 | Tubastatin A 0.017 | [1] 0.032 | defactinib 0.039 | [2] -0.019 | encorafenib -0.026 | [3] -0.065 | alisertib -0.016 | [4] 0.009 | gefitinib -0.02 | lapatinib -0.008 | pictilisib -0.08 | crizotinib -0.002 | duvelisib -0.035 | gandotinib -0.04 | tozasertib -0.01 | doramapimod -0.014 | bafetinib 0.013 | [6] -0.075
active: [5] 0.293
